Measured values from PubChem BioAssay.
Entries with a potency or affinity are not part of this list. Results filed as inconclusive are left out. Activity calls are given as the source filed them. The rule behind the calls is not given here.

Assay: general cell-killing toxicity readout – plate reader, dry powder samples, cytotoxicity control for PAX8 inhibitor project, dose response (AID 743021)
Details: cell line, non-specific cytotoxicity counter-screen; series mostly up to 35 µM
In the case of `CC(C)NC(=O)N1Cc2cc(C(=O)NCC(F)(F)F)nc(-c3cccc(-c4cc5ccccc5o4)c3)c2[C@H]1CCO`, the outcome is reported as “inactive”. With `C[C@@H]1CN([C@@H](C)CO)C(=O)c2cc(NC(=O)Nc3cccc4ccccc34)ccc2O[C@@H]1CN(C)Cc1ccc2c(c1)OCO2` the outcome was “inactive”. For `C[C@@H]1CN([C@H](C)CO)C(=O)c2cc(NS(=O)(=O)c3ccc(F)cc3)ccc2O[C@@H](C)CCCCO[C@H]1CN(C)Cc1ccccc1`, the outcome was “inactive”. In the case of `N#C[C@H]1[C@H](c2ccc(C#CC3CCCCC3)cc2)[C@H](CO)N1C(=O)Nc1ccc(F)cc1`, the outcome is reported as “inactive”. With `N#Cc1cccc(-c2ccc3c(c2)[C@@H]2[C@@H](CCN2S(=O)(=O)c2ccc(F)cc2)[C@@H](CO)N3)c1` the outcome was “inactive”. With `CCCN(C)C[C@H]1OCCCC[C@@H](C)Oc2ccc(NC(=O)c3ccccc3)cc2C(=O)N([C@H](C)CO)C[C@H]1C` the outcome was “inactive”. In the case of `C[C@H]1CCCCO[C@H](CN(C)S(=O)(=O)c2ccc(Cl)cc2)[C@@H](C)CN([C@@H](C)CO)C(=O)c2cc(NS(=O)(=O)c3ccc(F)cc3)ccc2O1`, the outcome is reported as “inactive”. For `C[C@@H]1CCCCO[C@@H](CN(C)Cc2ccc(Cl)c(Cl)c2)[C@H](C)CN([C@@H](C)CO)C(=O)c2cc(NC(=O)Nc3ccccc3)ccc2O1`, the outcome was “inactive”. In the case of `C[C@@H]1CN([C@H](C)CO)C(=O)c2cc(NS(=O)(=O)c3ccc(Cl)cc3)ccc2O[C@@H](C)CCCCO[C@H]1CN(C)C(=O)C1CCCCC1`, the outcome is reported as “inactive”. In the case of `C[C@H]1CCCCO[C@@H](CN(C)S(=O)(=O)c2cccs2)[C@@H](C)CN([C@@H](C)CO)C(=O)c2cc(NS(=O)(=O)c3ccc(Cl)cc3)ccc2O1`, the outcome is reported as “inactive”. In the case of `C[C@@H]1CN([C@H](C)CO)C(=O)c2cc(NC(=O)Nc3ccc(F)cc3)ccc2O[C@@H](C)CCCCO[C@H]1CN(C)S(=O)(=O)c1ccc(F)cc1`, the outcome is reported as “inactive”. With `C[C@H](CO)N1C[C@H](C)[C@@H](CN(C)Cc2ccc(Cl)c(Cl)c2)OCCCC[C@H](C)Oc2ccc(NC(=O)Nc3ccc(C(F)(F)F)cc3)cc2C1=O` the outcome was “inactive”. In the case of `CC(C)CC#Cc1ccc([C@@H]2[C@@H](CO)N3CCCCN(S(=O)(=O)c4ccc(F)cc4)C[C@H]23)cc1`, the outcome is reported as “inactive”. In the case of `Cc1noc(C)c1S(=O)(=O)Nc1ccc2c(c1)C(=O)N([C@@H](C)CO)C[C@H](C)[C@H](CN(C)C(=O)Nc1ccc(C(F)(F)F)cc1)OCCCC[C@H](C)O2`, the outcome is reported as “inactive”. For `COc1cccc(S(=O)(=O)N2CC[C@@H]3[C@H](CO)Nc4ccc(C5=CCCCC5)cc4[C@@H]32)c1`, the outcome was “inactive”. For `Cc1noc(C)c1S(=O)(=O)N(C)C[C@H]1OCCCC[C@@H](C)Oc2ccc(NS(=O)(=O)c3ccc(Cl)cc3)cc2C(=O)N([C@@H](C)CO)C[C@H]1C`, the outcome was “inactive”. In the case of `Cc1ccc(S(=O)(=O)N(C)C[C@@H]2OCCCC[C@H](C)Oc3ccc(NS(=O)(=O)c4ccc(Cl)cc4)cc3C(=O)N([C@H](C)CO)C[C@H]2C)cc1`, the outcome is reported as “inactive”. In the case of `C[C@@H]1CN([C@H](C)CO)C(=O)c2cc(NS(=O)(=O)c3ccc(F)cc3)ccc2O[C@@H](C)CCCCO[C@@H]1CN(C)CC1CCCCC1`, the outcome is reported as “inactive”. For `C[C@@H]1CN([C@H](C)CO)C(=O)c2c(c3ccccc3n2C)-c2ccccc2CO[C@H]1CN(C)S(=O)(=O)c1cccc(F)c1`, the outcome was “inactive”. With `C[C@@H]1CN([C@@H](C)CO)C(=O)Cc2cc(NC(=O)Nc3ccc(C(F)(F)F)cc3)ccc2O[C@H]1CN(C)S(=O)(=O)c1ccc(F)cc1` the outcome was “inactive”. For `O=C(Nc1ccc(F)cc1)N1CCCCN2[C@@H](CO)[C@@H](c3ccc(-c4cccc(F)c4)cc3)[C@@H]2C1`, the outcome was “inactive”. In the case of `O=C(CN1C(=O)c2ccccc2S1(=O)=O)c1ccccc1Cl`, the outcome is reported as “inactive”. In the case of `C[C@H](CO)N1C[C@H](C)[C@H](CN(C)Cc2ccc(Cl)c(Cl)c2)OCCCC[C@H](C)Oc2ccc(NC(=O)Nc3ccccc3)cc2C1=O`, the outcome is reported as “inactive”. For `C[C@@H]1CN([C@@H](C)CO)C(=O)c2cccc(NC(=O)c3ccncc3)c2O[C@@H]1CN(C)S(=O)(=O)c1cccs1`, the outcome was “inactive”. For `CCSCCc1nnc(NC(=O)Nc2cccc(C(F)(F)F)c2)s1`, the outcome was “inactive”. For `Cc1cccc(S(=O)(=O)N2C[C@@H](O)COC[C@@H]3O[C@@H](CC(=O)Nc4ccc(-c5ccccc5)cc4)CC[C@H]32)c1`, the outcome was “inactive”. For `C[C@@H]1CCCCO[C@H](CN(C)C)[C@H](C)CN([C@H](C)CO)C(=O)c2cc(NC(=O)Nc3cccc4ccccc34)ccc2O1`, the outcome was “inactive”.
